Data on 39 molecules can be found in PubChem BioAssay (NCI).

The structures appear in SMILES notation. This is part of a sample that, as a whole, favours compounds with a hit. Of some 83,000 tested, about 20% had one in any assay.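 Percent growth is the endpoint: 0 to 100 indicates growth inhibition (40 means 60% inhibition), 0 means no net growth, and negative values indicate cell death.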 Unmarked numbers belong to inactive results. Calls of active or inactive are those of the source. The calls were made as follows: active = growth percent below 10; inactive = the rest.

The experiment relates to SF-295 CNS. Description: NCI-60 one-dose screen, 48 h (100 = growth as untreated, 0 = no growth, -100 = all killed). Conditions: 10 µM.
Turning to `O=S(=O)(NCCCNc1nccc(-c2c(-c3ccc(F)cc3)nc3sccn23)n1)c1ccc2ccccc2c1`, the growth is 43.7%.

Consider `O=C(Nc1cccc(-n2cc(-c3ccncc3)c(-c3ccc(O)c(Cl)c3)n2)c1)c1ccc(Cl)c(Cl)c1`, for which the growth was 13.9%.

With `Cc1ccc(C)c(C(O)(c2cc(C)ccc2C)C2(O)CCCCC2)c1`, the growth was 95.9%.

Take `O=C(/C=C/c1cc2ccccc2[nH]c1=O)c1ccc2c(c1)OCO2`: the growth is 100%.

For the molecule `O=C(Nc1cccc(-n2cc(-c3ccncc3)c(-c3ccc(O)c(Cl)c3)n2)c1)Nc1ccc(Cl)c(Cl)c1`, the growth is -40.4% (active).

Regarding `O=C(Nc1ccc(OS(=O)(=O)c2ccccc2)cc1)C12CC3CC(CC(C3)C1)C2`, the growth was 45.6%.

`COc1ccc(-c2nn(-c3cccc(NC(=O)Nc4ccc(Cl)c(C(F)(F)F)c4)c3)cc2-c2ccncc2)cc1Cl`: the growth is -2.09% (active).

For `COc1ccc(-c2nn(-c3cccc(NC(=O)c4ccc(Cl)c(Cl)c4)c3)cc2-c2ccncc2)cc1Cl`, the growth was 65%.

On to `CCOC(=O)CCC(NC(=O)c1ccc(N)cc1)C(=O)OCC` (centres undefined), for which the growth was 136%.

On to `O=C(Nc1ccccc1)Nc1cccc(-n2cc(-c3ccncc3)c(-c3ccc(O)c(Cl)c3)n2)c1`, for which the growth is -21.7% (active).

As for `O=S(=O)(NCCNc1nccc(-c2c(-c3ccc(F)cc3)nc3sccn23)n1)c1ccc2ccccc2c1`, the growth was 68.2%.

On to `O=C(Nc1cccc(-n2cc(-c3ccncc3)c(-c3ccc(O)c(Cl)c3)n2)c1)c1cc(C(F)(F)F)cc(C(F)(F)F)c1`, for which the growth is 24.9%.

On to `O=C(N/N=C/c1cc2ccccc2c2ccccc12)c1cc(O)c(O)c(O)c1`, for which the growth was 88.8%.

Take `COc1ccc(-c2nn(-c3cccc(NC(=O)c4cc(C(F)(F)F)cc(C(F)(F)F)c4)c3)cc2-c2ccncc2)cc1Cl`: the growth is 53.9%.

As for `O=S(=O)(NCCCNc1nccc(-c2c(-c3ccc(F)cc3)nc3sccn23)n1)c1ccc(F)cc1`, the growth was 25.4%.

Take `COc1ccc(-c2nn(-c3cccc(NC(=O)c4ccc(N5CCOCC5)c(C(F)(F)F)c4)c3)cc2-c2ccncc2)cc1Cl`: the growth was 9.97% (active).

For `CCCCCCN1CCN(Cc2ccc(N(CC)CC)cc2)C(=O)C1=O`, the growth is 11.8%.

Take `COc1ccc(Oc2nc(NC3CCCC3)nc(Sc3ccc(OC)cc3)n2)cc1`: the growth was 67.4%.

Take `COc1ccc(-c2nn(-c3cccc(NC(=O)Nc4cccc(C(F)(F)F)c4)c3)cc2-c2ccncc2)cc1Cl`: the growth is 5.07% (active).

As for `COc1ccc(-c2nn(-c3cccc(NC(=O)Nc4ccccc4)c3)cc2-c2ccncc2)cc1Cl`, the growth is -7.17% (active).

As to `CCOC(=O)c1ccoc1`, the growth was 108%.

For the molecule `COc1ccc(/C=C/C(C)=N/OCC(=O)O)cc1`, the growth is 100%.

Turning to `CN(C)Cc1cn(-c2ncc(-c3ccc(C(F)(F)F)cc3)c(NC3CCCCCC3)n2)nn1`, the growth was 94.3%.

Regarding `COc1cccc(C(=O)Nc2ccc(CN3CCc4nc5cc(OC)c(OC)cc5cc43)cc2)c1`, the growth was 65.7%.

For the molecule `O=[N+]([O-])c1cccc(-c2ncc(-c3ccc(Cl)cc3Cl)[nH]2)c1`, the growth was 93.7%.

Regarding `CCN(CC)CCSCCN(CC)CC`, the growth was 101%.

`COc1ccc([N+](=O)[O-])c(C(=O)O)c1`: the growth is 88.7%.

As for `CNc1ncc(-c2ccc(C(F)(F)F)cc2)c(NC2CCCCCC2)n1`, the growth is 79.4%.

For `CN(C)c1ccc(/C=C/C=N/NC(=O)c2cc(O)c(O)c(O)c2)cc1`, the growth was 103%.

Regarding `O=C(Nc1cccc(-n2cc(-c3ccncc3)c(-c3ccc(O)c(Cl)c3)n2)c1)c1ccc(N2CCOCC2)c(C(F)(F)F)c1`, the growth is -39.7% (active).

On to `Cc1ccc(CC#N)cc1C`, for which the growth is 93%.

For `O=c1oc2cc(OS(=O)(=O)c3ccccc3)ccc2c2c1CCCCC2`, the growth was 59.8%.

For the molecule `CCOC(=O)C(NC(=O)C(Cl)Cl)C(O)c1ccccc1` (centres undefined), the growth was 76.1%.

With `C/C(N)=C(\C#N)C(=O)c1ccccc1`, the growth was 94.1%.

Consider `Nc1ncnc2[nH]c(=O)[nH]c12`, for which the growth is 85.1%.

Regarding `COc1ccc(-c2nn(-c3cccc(NC(=O)c4cccc(C(F)(F)F)c4)c3)cc2-c2ccncc2)cc1Cl`, the growth is -10.7% (active).

With `O=C1CC[C@@H]2CCCC[C@@H]2C1`, the growth was 110%.

On to `Cc1ccc(S(=O)(=O)OCCN(CCOS(=O)(=O)c2ccc(C)cc2)c2c[nH]c(=O)[nH]c2=O)cc1`, for which the growth was 112%.

On to `FC(F)(F)c1ccc(-c2cnc(-n3cc(COCCN4CCCCC4)nn3)nc2NC2CCCCCC2)cc1`, for which the growth was -56.8% (active).
